Results as given in PubChem BioAssay AID2326 (National Center for Advancing Translational Sciences (NCATS), 2010).
Out of some 270,000 compounds screened, about 1,100 (0.41%) were called active. About 3% were inconclusive and are not listed. This is one part of a sample in which actives are shown more often than they occur. A number with no mark means an inactive call. The call rests on the fitted dose curve.

Test: qHTS Assay for Inhibitors of Influenza NS1 Protein Function; further: actives are rising curves; nearly all actives have a fitted effect of over 50% in size
Settings: series mostly up to 46.1 µM; activity, positive = more growth: at the top concentration
Source text: NIH Chemical Genomics Center [NCGC]
NIH Molecular Libraries Probe Centers Network [MLPCN]
Assay Submitter (PI): Daniel Engel
Influenza is a world-wide public health problem and emerging forms of the virus have the potential to cause a pandemic of equal or greater magnitude to the outbreaks recorded in 1918, 1957 or 1968. Vaccine development is proceeding and there also exist two classes of anti-influenza compounds. However these therapeutic modalities are neither fully effective nor widely enough available to fulfill global needs. In addition their potential usefulness against newly emergent strains is not known. Efforts are needed to develop novel agents against influenza virus, including broad-spectrum agents. Identification of small molecules that inhibit NS1 function either directly or by interfering with specific cellular pathways may be a key to increasing our defense against the virus.
We have miniaturized and optimized a cell based assay in which NS1 from influenza A is expressed in the budding yeast S. cerevisiae. NS1 is a multi-functional protein that counters the host innate immune response and facilitates viral versus cellular gene expression. Expression of NS1 causes a pronounced slow growth phenotype in yeast due to its intrinsic molecular activities. Small molecules that suppress the slow growth phenotype can be identified by a straightforward growth recovery assay using optical density (OD) as the measurement. The same yeast strain not expressing NS1 was used as positive control in the yeast growth recovery assay.
The yeast S. cerevisiae control and NS1 expressing cells were kindly supplied by laboratory of Dr. Daniel Engel, University of Virginia. Yeast starter cultures were stored in single use aliquots at -80C.
1. Yeast culture medium per liter: 1.2 g Yeast Nitrogen Base (w/out amino acids and Ammonium Sulphate), 5.0g Ammonium Sulphate, 0.77g -URA DO (drop-out) Supplement, adjust pH to 6.0. Adjust to 2% glucose prior to inoculating with yeast.
2. Yeast assay medium: 1.2 g Yeast Nitrogen Base (w/out amino acids and Ammonium Sulphate), 5.0g Ammonium Sulphate, 0.77g -URA DO (drop-out) Supplement, adjust pH to 6.0. Adjust to 2% D-galactose prior to inoculating with yeast.
1. Inoculate 100 mls of yeast culture medium with 1 ml of frozen yeast aliquote. Incubate overnight at 30C, 250RPM.
2. Harvest overnight culture at 4000 RPM and wash pellet with 15 mls H2O 3x.
3. Re-suspend washed pellet in 10 mls of yeast assay medium.
4. Prepare a 1:100 dilution of re-suspended culture in yeast assay medium.
5. Dispense 3.5 ul per well of reagents in step 4 in columns 2-48 in a black clear bottom 1536 well plate.
6. Dispense 3.5 ul per well of yeast assay medium in column 1 only.
7. Transfer 23 nl of compound per well.
8. Dispense 3.5 ul per well of yeast assay medium in columns 1-48.
9. Read plate using Viewlux protocol for optical density 600 (OD600) using excitation filter 600nm.
Potency means the concentration at half of the fitted maximal effect.

Structure (SMILES)	activity, positive = more growth [%]	Potency
CCc1cccc(CC)c1NC(=S)NCc1ccc2[nH]c(C)cc2c1	18.4	
FC(F)(F)C1CCCN(c2nsc3ccccc23)C1 (stereo not given)	-121	
O=C(Cc1cccs1)NCc1cccc(C(F)(F)F)c1	2.72	
CN(CCO)c1ccc(/C=N/Nc2nncc3ccccc23)cc1	-0.974	
Cc1cc(C(=O)N/N=C/c2ccccc2[N+](=O)[O-])c(C)o1	-0.261	
Cn1c(=O)c(=O)n(C)c2cc(S(=O)(=O)CCC(=O)N3CCCCC3)ccc21	6.48	
COc1ccc(Oc2cn[nH]c2-c2ccc(OC)cc2O)cc1	-65.9	
Cc1nnc(NC(=O)Cn2c(=O)sc3ccccc32)s1	0.343	
Cc1ccsc1/C=N/NC(=O)Cc1cc(=O)[nH][nH]1	14.1	
Cc1ccc(CSc2nsc(C)c2C#N)cc1	-1.63	
O=C(Nc1ccc(N2CCN(C(=O)c3ccccc3)CC2)c(Cl)c1)c1cccnc1	-2.87	
Cc1c(C)n(Cc2ccc(Cl)cc2)c2ccc(C(=O)NCCCN3CCOCC3)cc12	2.54	
CSCc1nnc(NC(=O)c2ccc(S(=O)(=O)N3CCCCC3C)cc2)o1 (stereo not given)	-18.6	
COc1ccc(C(=O)NC(=S)N2CCCCC2c2cccnc2)cc1OC (stereo not given)	-12	
Cn1c(NC(=O)c2ccccc2)nc2ccccc21	-89.1	
O=C(CC1N=C2c3ccccc3N=C(SCc3ccccc3Cl)N2C1=O)NCc1ccco1 (stereo not given)	8.45	
O=C(O)CC(c1ccccc1)n1cnnn1 (stereo not given)	-1.31	
CCCOC1CCCN(C(=O)c2cc(COc3cncc(Cl)c3)on2)C1 (stereo not given)	-16.5	
Cc1nc(N2CCOCC2)sc1C(=O)NN	5.54	
Cc1nonc1C1CCCN1C(=O)c1cc(COc2cccc(C(F)(F)F)c2)on1 (stereo not given)	1.92	
CCN(CC(=O)Nc1ccc(C)c(S(=O)(=O)N(C)C)c1)Cc1ccccc1	-2.09	
COC(=O)C1=C(C)NC(=O)NC1/C=C/c1ccccc1 (stereo not given)	-6.7	

Structure (SMILES)	activity, positive = more growth [%]	Potency
CCc1ccccc1S(=O)(=O)Cc1ccc(C(=O)NCCc2ccccc2)o1	5.46	
O=C(Cc1cc(=O)[nH][nH]1)N/N=C/c1ccccc1[N+](=O)[O-]		8.91 µM (active)
CCOc1ccc(Nc2nc(Cl)nc(N3CCN(c4ccc(OC)cc4)CC3)n2)cc1		10 µM (active)
NS(=O)(=O)c1cccc(NC(=O)CSc2nc3ccccc3n2-c2ccccc2)c1	15.1	
CCc1ccc(S(=O)(=O)N/N=C\c2ccc([N+](=O)[O-])o2)cc1	-23.4	
CCOC(=O)CC1COCCN1C(=O)c1cc(COc2ccc(F)c(F)c2)on1 (stereo not given)	-7.11	
CC(=O)c1cccc(OCc2cc(C(=O)NC(C)Cc3cccnc3)no2)c1 (stereo not given)	1.99	
O=C(CSC1=Nc2ccccc2C2=NC(CC(=O)NCc3ccco3)C(=O)N12)NCc1ccco1 (stereo not given)		7.94 µM (active)
CCC(C)c1ccc(NC(=S)N2CCCC2)cc1 (stereo not given)	-46	
C/C=C/C(=O)Nc1nnc(C(C)C)s1	-1.95	
COc1cccc(CN(C)CC(O)COC(c2ccccc2)c2ccccc2C)c1 (stereo not given)	2.51	
CC(C)(C)c1ccc(SCCc2ccncc2)cc1	-39.6	
COc1ccc(CC(=O)N/N=C/c2cc([N+](=O)[O-])cc(Br)c2O)cc1	5.43	
CN(c1ccc(O)cc1)c1nc(-c2cccnc2)cs1	-47.4	
COc1ccc(-c2nc(CS(=O)CC(=O)NCc3ccccc3)c(C)o2)cc1OC (stereo not given)	2.37	
CSc1ccccc1OCc1cc(C(=O)N2C[C@H]3CC[C@H]2C3)no1	-47	
CSc1nnc(NC(=O)c2nc(S(=O)(=O)Cc3ccc(C)cc3)ncc2Cl)s1	9.05	
COCn1c(COc2ccccc2)nc2ccccc21	-9.61	
O=C1/C(=C/c2ccc(F)cc2)SC(=S)N1CCCC(=O)N1CCCCC1CCO (stereo not given)	-51.5	
CCc1ccc(C(=O)OCC(=O)Nc2cccc(S(=O)(=O)NC3=NCCCCC3)c2)cc1	-22	
Cc1nc(-c2ccc(Cl)cc2)sc1C(=O)NN		3.55 µM (active)
COc1cc2c(cc1NC(=O)CN1CCN(S(=O)(=O)c3ccc(F)cc3)CC1)oc1ccccc12		5.62 µM (active)

Structure (SMILES)	activity, positive = more growth [%]	Potency
O=C(N/N=C/c1ccccc1O)C1CCCC1	-10.7	
O=C(N[C@@H](Cc1ccccc1)C(=O)OCc1ccccc1)c1nc[nH]c1C(=O)N[C@@H](Cc1ccccc1)C(=O)OCc1ccccc1	6.79	
N#Cc1c(-c2cccs2)nc(SCC(=O)c2ccc(Br)cc2)[nH]c1=O		3.16 µM (active)
CCCc1[nH]nc2c1C(c1ccc(Br)s1)C(C#N)=C(N)O2 (stereo not given)		2.51 µM (active)
CN(CC(=O)Nc1ccc(F)cc1)C(=O)c1ccc(-c2ccc(Cl)cc2)o1	-54	
COc1ccc(C(=O)CC(=O)c2ccc(C)cc2)c(O)c1	-8.33	
COc1ccc(CNC(=O)C(c2ccc(O)cc2)N(Cc2ccco2)C(=O)c2snc(C(N)=O)c2N)cc1 (stereo not given)	12.4	
COc1cccc(-c2nc(CS(=O)CC(=O)NCc3ccc(F)cc3)c(C)o2)c1 (stereo not given)	6.23	
O=C(NC(=S)Nc1ccc(Cl)cc1Cl)C1CC1	-10.3	
COc1ccc(-n2c(C)cc(C(=O)CSc3nnc(-c4cccs4)o3)c2C)cc1		11.2 µM (active)
COc1ccc(NCCc2ccccn2)cc1	-5.94	
COc1cc(CNCc2ccc(OC)c3ccccc23)cc(OC)c1OC	12.4	
O=S(=O)(NCc1ccc(Cl)cc1Cl)c1cccs1	-58.9	
COCCCn1c2nc3ccccc3nc2c2c(=O)n(Cc3ccc(Cl)cc3)c(C)nc21	-0.53	
Cc1cccc(NC(=O)c2ccc3c(=O)n(CC4CCCO4)c(=S)[nH]c3c2)c1 (stereo not given)	-0.15	
COC(=O)[C@H](C)[C@H]1C[C@]1(C)[C@H](NC(=O)OCc1ccccc1)c1ccccc1	-66.8	
Cc1cccc(C(=O)NC(=S)N(C)C2CCCCC2)c1	-54.8	
COCCCNc1nc2c(-c3cccc(C)c3)nnn2c2ccc(Cl)cc12	-31.8	
COc1ccc(NC(=O)CN2CCN(S(=O)(=O)c3ccc(F)cc3)CC2)cc1Cl	-4.2	
COc1ccc(CNC(=O)CCC(=O)Nc2nnc(C(C)C)s2)cc1	2.26	
COc1ccc(CCc2nc(-c3cccs3)no2)cc1	-25.1	
